Results filed as inconclusive are left out. The source made the active and inactive calls. Calls come from the whole dose curve; as a rule, active = well fitted inhibition curve with a large enough effect in the repeat runs; inconclusive = weak or mixed curves; inactive = no such curve, though single readings can be large or run the other way.
Target: Cytochrome P450 2C9 (Homo sapiens) (UniProt P11712)
Test: Cytochrome P450 family 2 subfamily C member 9 (CYP2C9) small molecule antagonists: luciferase biochemical (cell-free) qHTS assay (AID 1645842); note: nearly all actives have a fitted effect of over 55% in size
Settings: P450-Glo CYP2C9 enzyme assay, luciferin luminescence; series mostly up to 57.4 µM
Procedure, shortened: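 Luminescence, after 20 min with luciferin detection reagent, reflected CYP2C9 turnover during a 1 h NADPH-driven reaction at 37C. Enzyme-substrate mix contained 0.4% bovine serum albumin and was preincubated with compound 10 min at room temperature.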
Potency is the fitted concentration of half-maximal effect.

Sequence of Cytochrome P450 2C9 (Homo sapiens) (P11712 whole entry, looked up): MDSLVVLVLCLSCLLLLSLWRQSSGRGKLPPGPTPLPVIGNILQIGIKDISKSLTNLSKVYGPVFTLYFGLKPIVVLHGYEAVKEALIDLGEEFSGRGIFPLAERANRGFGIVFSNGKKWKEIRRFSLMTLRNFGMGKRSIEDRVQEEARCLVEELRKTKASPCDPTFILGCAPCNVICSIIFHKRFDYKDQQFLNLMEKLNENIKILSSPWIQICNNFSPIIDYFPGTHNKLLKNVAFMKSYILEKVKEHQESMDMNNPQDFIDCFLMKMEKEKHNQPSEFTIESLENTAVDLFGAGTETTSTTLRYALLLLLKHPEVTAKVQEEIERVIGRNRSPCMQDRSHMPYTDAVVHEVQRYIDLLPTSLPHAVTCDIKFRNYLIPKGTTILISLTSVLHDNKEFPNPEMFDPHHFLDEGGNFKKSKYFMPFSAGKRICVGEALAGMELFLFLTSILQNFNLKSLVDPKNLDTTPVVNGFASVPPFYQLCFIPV

Row | Structure (SMILES) | Potency
1 | O=S(=O)(Nc1cc(Cl)c(Oc2cnc3ccccc3c2)c(Cl)c1)c1ccc(Cl)cc1Cl | 3.01 µM (active)
2 | O=C(Nc1ccc(Cl)cc1)Nc1cccc(-c2cccc(N3CCCC3)n2)c1 | 9.52 µM (active)
3 | Fc1ccc(-c2cncc(CN3CCN(c4cccc5c4OCCO5)CC3)c2)cc1 | 10.7 µM (active)
4 | N#C/C(=C1\Nc2ccccc2S1)c1ccnc(NCCc2cccnc2)n1 | 0.239 µM (active)
5 | O=C(OC1CN2CCC1CC2)N1CCc2ccccc2C1c1ccccc1 (stereo not drawn) | inactive
6 | CC1(S(=O)(=O)O)CC(=O)c2ccccc2C1=O (stereo not drawn) | 16.9 µM (active)
7 | CCn1c(=O)n([C@H]2CCCN(c3nccc(-c4cc5ccccc5o4)n3)C2)c2ccccc21 | 1.69 µM (active)
8 | COc1ccccc1OCCN1CC(COc2cccc3[nH]c4ccccc4c23)OCC1=O (stereo not drawn) | 0.849 µM (active)
9 | CC(C)Nc1nc(Nc2ccccc2)nc(-c2ccccc2)n1 | 7.56 µM (active)
10 | CC(C)c1cccc(C(C)C)c1NC(=O)Nc1ccc(Sc2ccc([N+](=O)[O-])cc2)cc1 | inactive
11 | CCc1cnc(N2CCC(c3nc(COc4ccc(-n5cnnn5)cc4)cs3)CC2)nc1 | inactive
12 | Cc1ccc(-c2cn3c4c(sc3n2)CCCC4)cc1 | 16.9 µM (active)
13 | CCC(C)c1ccc(NC(=O)Cn2cnc3c2c(=O)n(C)c(=O)n3C)cc1 (stereo not drawn) | 12 µM (active)
14 | OC1CCC(Nc2nc(-c3ccccc3)nc3[nH]ccc23)CC1 (stereo not drawn) | 2.68 µM (active)
15 | Cc1cc2c(N3CCCC3)nc(N3CCCC3)nc2n1C | 15.1 µM (active)
16 | COc1ccc(C#Cc2ccc(C(=O)N3CCC[C@@H](CO)C3)cc2)cc1 | 21.3 µM (active)
17 | Cc1c(Cl)cccc1S(=O)(=O)Nc1nc(NCCc2ccccc2)nc2c1CN(Cc1ccccc1)CC2 | 6.01 µM (active)
18 | COc1ccc2nccc(C(=O)CC[C@@H]3CCN(CC#Cc4cc(F)cc(F)c4F)C[C@@H]3C(=O)O)c2c1 | 7.56 µM (active)
19 | CC#C[C@@H](CC(=O)O)c1ccc(OCc2ccc(CN3CCC4(C=Cc5ccccc54)CC3)s2)cc1 | 23.9 µM (active)

Row | Structure (SMILES) | Potency
20 | O=C(Nc1cccc([N+](=O)[O-])c1)c1cccc(S(=O)(=O)N2CCCCCC2)c1 | 6.01 µM (active)
21 | COc1cc(N2CCOCC2)ccc1NC(=O)c1csc(-c2cccnc2)n1 | inactive
22 | Cc1ccnn1-c1ccc(C(=O)N2CCN(S(=O)(=O)c3ccc(Cl)c(C(F)(F)F)c3)CC2)cc1 | 6.74 µM (active)
23 | CC(C)(O)c1ccn2c(-c3ccc(F)c(-c4ccc(F)cc4C#N)c3)cnc2c1F | 0.756 µM (active)
24 | CCCc1cc2c(N3CCN(C4=NCC(C)(C)S4)CC3)ncnc2s1 | inactive
25 | CC(C)(C)c1ccc(NC(=O)N2CCN(c3ncccc3Cl)CC2)cc1 | 6.01 µM (active)
26 | COC(=O)c1sccc1S(=O)(=O)Nc1ccc(Nc2ccccc2)cc1OC | 2.39 µM (active)
27 | COC(C)=O | inactive
28 | Cc1ccc(S(=O)(=O)N2CCC[C@H]2c2ccc(F)cc2)cc1 | inactive
29 | O=C(Nc1ccc(N2C(=O)[C@@H]3[C@H](C2=O)[C@@H]2C=C[C@H]3C2)c(Cl)c1)c1ccccn1 | 12 µM (active)
30 | Cn1c(CO)c(-c2ccccc2)c2cc([N+](=O)[O-])ccc21 | 19 µM (active)
31 | COc1ccc(OC)c(-c2ccc(NC(=O)c3ccncc3F)cc2)c1 | 1.51 µM (active)
32 | CN(C)S(=O)(=O)c1ccc(NC(=S)N2CCC(C(O)(c3ccccc3)c3ccccc3)CC2)cc1 | 2.68 µM (active)
33 | O=C(C(Cc1cccc(C(F)(F)F)c1)NS(=O)(=O)c1cc(F)c2c(c1)CCNC2)N1CCCC1 (stereo not drawn) | 12 µM (active)
34 | Cc1nc2cc(C(=O)NCc3ccccn3)nn2c(C)c1Cc1cccc(Cl)c1 | 1.2 µM (active)
35 | CCOc1ccc(-n2c(C(C)N(Cc3cccnc3)C(=O)Cc3ccc(F)c(C(F)(F)F)c3)nc3ncccc3c2=O)cc1 (stereo not drawn) | 4.77 µM (active)
36 | Cc1ccc(C)c(NC(=O)[C@@H]2CCCN2S(=O)(=O)c2cccc3cccnc23)c1 | 6.74 µM (active)
37 | O=P(O)(O)OC(CO)CO | inactive
38 | O=C1C(c2[nH]c3ccc(S(=O)(=O)O)cc3c2O)=Nc2ccc(S(=O)(=O)O)cc21 | inactive

Source: PubChem BioAssay (NCATS)
